In article PMC12701074:

Legend:
[1] = biological target: Histone H4 (UniProt P62805); assay: cross-linking mass spectrometry
[2] = biological target: Histone H1.4 (UniProt P10412); assay: cross-link between two proteins; cross-linking mass spectrometry
[3] = biological target: Protein RCC2 (UniProt Q9P258); assay: as above
[4] = biological target: Beta-actin-like protein 2 (UniProt Q562R1); assay: as above
[5] = biological target: Elongation factor 1-alpha 1 (UniProt P68104); assay: as above
[6] = biological target: Histone H2B type 1-B (UniProt P33778); assay: as above
[7] = biological target: Histone H2B type 1-L (UniProt Q99880); assay: as above
[8] = biological target: Large ribosomal subunit protein eL8 (UniProt P62424); assay: as above
[9] = biological target: Nucleolin (UniProt P19338); assay: as above
Sequence of Nucleolin (P19338 whole entry): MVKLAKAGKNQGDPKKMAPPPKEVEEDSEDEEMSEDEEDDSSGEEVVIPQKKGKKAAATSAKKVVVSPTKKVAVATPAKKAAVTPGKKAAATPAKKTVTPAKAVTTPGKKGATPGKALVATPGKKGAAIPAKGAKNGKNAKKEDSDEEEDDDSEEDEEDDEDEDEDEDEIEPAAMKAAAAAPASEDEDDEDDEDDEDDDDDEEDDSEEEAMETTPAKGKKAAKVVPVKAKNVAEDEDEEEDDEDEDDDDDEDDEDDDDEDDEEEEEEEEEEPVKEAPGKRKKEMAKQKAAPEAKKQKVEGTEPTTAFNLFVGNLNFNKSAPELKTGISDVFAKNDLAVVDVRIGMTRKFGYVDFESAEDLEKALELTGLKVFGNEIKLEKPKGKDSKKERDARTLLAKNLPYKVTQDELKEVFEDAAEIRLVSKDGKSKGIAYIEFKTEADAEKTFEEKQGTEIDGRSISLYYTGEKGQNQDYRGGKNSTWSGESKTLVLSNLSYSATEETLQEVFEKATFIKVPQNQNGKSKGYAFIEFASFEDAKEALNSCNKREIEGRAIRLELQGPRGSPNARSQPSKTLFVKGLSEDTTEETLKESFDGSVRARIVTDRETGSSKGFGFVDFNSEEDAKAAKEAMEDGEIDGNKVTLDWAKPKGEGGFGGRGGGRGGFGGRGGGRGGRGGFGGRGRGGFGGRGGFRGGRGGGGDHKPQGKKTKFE

[10] = biological target: Tubulin beta-2B chain (UniProt Q9BVA1); assay: as above
Sequence of Tubulin beta-2B chain (Q9BVA1 whole entry): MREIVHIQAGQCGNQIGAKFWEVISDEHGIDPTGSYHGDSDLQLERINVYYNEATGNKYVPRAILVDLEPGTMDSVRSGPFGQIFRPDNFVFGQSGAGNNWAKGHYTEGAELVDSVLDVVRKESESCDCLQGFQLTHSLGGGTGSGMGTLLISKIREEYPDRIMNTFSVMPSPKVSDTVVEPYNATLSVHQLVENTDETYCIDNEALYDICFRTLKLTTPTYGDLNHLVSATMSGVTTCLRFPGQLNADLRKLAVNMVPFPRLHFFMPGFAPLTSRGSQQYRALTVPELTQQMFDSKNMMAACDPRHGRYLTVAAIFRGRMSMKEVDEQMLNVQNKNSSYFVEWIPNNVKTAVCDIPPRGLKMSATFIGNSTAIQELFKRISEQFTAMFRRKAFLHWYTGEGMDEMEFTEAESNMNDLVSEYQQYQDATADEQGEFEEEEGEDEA

[11] = biological target: Tubulin beta-3 chain (UniProt Q13509); assay: as above
Sequence of Tubulin beta-3 chain (Q13509 whole entry): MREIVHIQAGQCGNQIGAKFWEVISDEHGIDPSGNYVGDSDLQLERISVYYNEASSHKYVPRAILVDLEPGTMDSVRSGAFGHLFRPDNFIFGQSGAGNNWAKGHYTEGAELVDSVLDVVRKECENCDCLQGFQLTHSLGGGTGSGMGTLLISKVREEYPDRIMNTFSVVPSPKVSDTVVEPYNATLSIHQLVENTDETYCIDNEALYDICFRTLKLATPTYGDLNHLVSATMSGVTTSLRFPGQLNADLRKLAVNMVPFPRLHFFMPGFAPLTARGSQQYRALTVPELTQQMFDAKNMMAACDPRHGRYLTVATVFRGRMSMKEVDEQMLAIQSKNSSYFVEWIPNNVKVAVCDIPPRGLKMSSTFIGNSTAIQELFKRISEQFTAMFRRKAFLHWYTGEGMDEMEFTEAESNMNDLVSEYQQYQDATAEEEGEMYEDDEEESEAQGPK

[12] = biological target: Tubulin beta-4B chain (UniProt P68371); assay: as above
Sequence of Tubulin beta-4B chain (P68371 whole entry): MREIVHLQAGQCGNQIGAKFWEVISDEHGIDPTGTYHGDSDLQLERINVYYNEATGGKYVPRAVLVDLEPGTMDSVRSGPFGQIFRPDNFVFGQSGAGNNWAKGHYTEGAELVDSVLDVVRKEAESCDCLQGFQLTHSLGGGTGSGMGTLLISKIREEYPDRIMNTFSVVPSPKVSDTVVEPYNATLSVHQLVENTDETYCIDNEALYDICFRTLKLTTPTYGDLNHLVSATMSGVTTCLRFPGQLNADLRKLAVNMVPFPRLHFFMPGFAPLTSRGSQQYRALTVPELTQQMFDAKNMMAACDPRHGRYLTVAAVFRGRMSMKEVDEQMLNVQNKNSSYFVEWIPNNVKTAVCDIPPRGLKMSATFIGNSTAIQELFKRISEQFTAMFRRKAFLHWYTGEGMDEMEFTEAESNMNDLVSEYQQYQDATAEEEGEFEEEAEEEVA

Sequence of Elongation factor 1-alpha 1 (P68104 whole entry): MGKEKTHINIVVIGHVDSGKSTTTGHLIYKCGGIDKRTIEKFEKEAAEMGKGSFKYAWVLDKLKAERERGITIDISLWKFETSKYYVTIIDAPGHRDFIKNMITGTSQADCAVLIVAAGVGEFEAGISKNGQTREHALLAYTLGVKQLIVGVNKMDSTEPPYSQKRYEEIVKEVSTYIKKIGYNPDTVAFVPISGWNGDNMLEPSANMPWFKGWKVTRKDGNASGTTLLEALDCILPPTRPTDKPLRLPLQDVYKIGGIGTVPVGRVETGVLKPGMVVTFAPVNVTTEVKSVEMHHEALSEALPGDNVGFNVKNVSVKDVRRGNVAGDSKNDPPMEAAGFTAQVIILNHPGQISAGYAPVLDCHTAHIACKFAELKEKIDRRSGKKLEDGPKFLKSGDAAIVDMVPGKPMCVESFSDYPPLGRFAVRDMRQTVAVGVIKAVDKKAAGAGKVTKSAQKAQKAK
Sequence of ATP-dependent RNA helicase A, Q08211 (Q08211 whole entry): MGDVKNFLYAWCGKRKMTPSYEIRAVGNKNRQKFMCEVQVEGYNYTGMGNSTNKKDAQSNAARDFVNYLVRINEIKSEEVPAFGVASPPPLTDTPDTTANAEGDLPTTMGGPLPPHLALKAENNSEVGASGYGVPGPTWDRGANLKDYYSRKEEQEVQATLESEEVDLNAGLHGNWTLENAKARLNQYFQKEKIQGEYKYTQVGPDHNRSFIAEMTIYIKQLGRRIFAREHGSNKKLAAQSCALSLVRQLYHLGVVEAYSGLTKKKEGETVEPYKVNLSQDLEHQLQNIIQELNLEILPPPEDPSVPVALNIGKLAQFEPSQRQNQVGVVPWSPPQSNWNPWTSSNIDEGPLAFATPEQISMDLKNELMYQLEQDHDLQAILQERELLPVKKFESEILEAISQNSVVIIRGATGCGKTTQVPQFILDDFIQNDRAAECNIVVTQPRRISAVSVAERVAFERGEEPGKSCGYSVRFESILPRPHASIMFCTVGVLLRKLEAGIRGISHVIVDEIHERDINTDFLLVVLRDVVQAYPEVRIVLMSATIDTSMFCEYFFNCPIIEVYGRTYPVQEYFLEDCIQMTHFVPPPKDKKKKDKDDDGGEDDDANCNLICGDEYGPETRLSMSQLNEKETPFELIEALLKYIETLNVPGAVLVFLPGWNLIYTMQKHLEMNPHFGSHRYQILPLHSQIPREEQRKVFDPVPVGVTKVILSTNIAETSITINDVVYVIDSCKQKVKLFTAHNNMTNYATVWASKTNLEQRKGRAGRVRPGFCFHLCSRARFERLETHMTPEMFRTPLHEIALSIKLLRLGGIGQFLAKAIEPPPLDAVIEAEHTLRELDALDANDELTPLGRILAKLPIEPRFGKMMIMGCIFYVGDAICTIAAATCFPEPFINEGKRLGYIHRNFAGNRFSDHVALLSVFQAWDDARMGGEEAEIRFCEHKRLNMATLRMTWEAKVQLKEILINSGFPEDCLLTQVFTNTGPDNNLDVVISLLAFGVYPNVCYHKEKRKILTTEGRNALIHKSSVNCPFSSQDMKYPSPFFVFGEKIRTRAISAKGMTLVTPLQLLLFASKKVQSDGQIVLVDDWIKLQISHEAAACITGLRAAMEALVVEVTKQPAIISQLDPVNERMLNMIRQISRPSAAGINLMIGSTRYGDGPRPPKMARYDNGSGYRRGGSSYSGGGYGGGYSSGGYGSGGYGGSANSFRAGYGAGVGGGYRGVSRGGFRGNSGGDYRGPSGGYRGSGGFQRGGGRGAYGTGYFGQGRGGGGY
Sequence of Beta-actin-like protein 2 (Q562R1 whole entry): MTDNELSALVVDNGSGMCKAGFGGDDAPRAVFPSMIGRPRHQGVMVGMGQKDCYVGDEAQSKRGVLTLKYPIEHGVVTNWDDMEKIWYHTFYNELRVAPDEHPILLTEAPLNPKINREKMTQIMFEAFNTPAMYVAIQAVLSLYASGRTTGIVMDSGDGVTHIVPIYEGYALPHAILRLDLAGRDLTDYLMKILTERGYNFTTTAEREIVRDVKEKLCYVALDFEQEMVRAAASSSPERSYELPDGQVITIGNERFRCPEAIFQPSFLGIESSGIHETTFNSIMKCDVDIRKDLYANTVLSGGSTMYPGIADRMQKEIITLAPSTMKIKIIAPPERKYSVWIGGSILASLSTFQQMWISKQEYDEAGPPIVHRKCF
Sequence of Glyceraldehyde-3-phosphate dehydrogenase, P04406 (P04406 whole entry): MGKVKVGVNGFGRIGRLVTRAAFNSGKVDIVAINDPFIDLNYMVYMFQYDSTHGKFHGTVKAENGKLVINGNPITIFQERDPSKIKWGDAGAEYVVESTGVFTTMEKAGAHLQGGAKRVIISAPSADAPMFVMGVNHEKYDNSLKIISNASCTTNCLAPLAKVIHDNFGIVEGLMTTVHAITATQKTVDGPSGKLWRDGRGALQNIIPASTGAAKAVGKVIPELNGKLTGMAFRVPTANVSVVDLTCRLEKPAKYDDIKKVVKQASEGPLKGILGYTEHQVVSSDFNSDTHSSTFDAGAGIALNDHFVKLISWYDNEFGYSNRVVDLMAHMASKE
Sequence of Protein RCC2 (Q9P258 whole entry): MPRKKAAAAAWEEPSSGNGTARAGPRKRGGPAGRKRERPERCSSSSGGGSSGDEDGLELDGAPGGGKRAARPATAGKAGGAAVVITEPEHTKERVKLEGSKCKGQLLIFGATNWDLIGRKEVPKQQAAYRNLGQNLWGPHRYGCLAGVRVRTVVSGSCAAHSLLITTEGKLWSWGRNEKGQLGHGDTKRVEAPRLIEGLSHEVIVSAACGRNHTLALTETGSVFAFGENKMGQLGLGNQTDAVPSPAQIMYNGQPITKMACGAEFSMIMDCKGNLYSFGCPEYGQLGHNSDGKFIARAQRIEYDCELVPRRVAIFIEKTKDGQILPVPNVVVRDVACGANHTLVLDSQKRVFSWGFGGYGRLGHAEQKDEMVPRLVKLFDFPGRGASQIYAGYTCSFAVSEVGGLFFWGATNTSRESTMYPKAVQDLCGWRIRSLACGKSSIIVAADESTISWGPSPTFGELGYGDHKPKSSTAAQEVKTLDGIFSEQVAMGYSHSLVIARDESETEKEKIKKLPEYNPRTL

High mobility group protein B1, P09429
listed as a hit [1]: yes | listed as a hit [2]: yes | listed as a hit [3]: yes

Destrin, P60981
listed as a hit [4]: yes

Fructose-bisphosphate aldolase A, P04075
listed as a hit [5]: yes | listed as a hit [6]: yes

Heterogeneous nuclear ribonucleoprotein D-like, O14979
listed as a hit [7]: yes

ATP-dependent RNA helicase A, Q08211
listed as a hit [7]: yes

Histone H1.3, P16402
listed as a hit [8]: yes

Macrophage migration inhibitory factor, P14174
listed as a hit [9]: yes

Tubulin beta-4B chain, P68371
listed as a hit [10]: yes | listed as a hit [11]: yes

Glyceraldehyde-3-phosphate dehydrogenase, P04406
listed as a hit [12]: yes

Tubulin beta chain, P07437
listed as a hit [12]: yes
